An excerpt weighted towards active compounds, which were near 2.9% of everything screened.
PAFAH1B3 inh = blocks human PAF acetylhydrolase 1B catalytic subunit 3; Q15102; recombinant PAFAH1B3, FP-rhodamine probe, fluorescence polarization; inhibition, % at 3.39 µM; 0.28% of 340,000 active;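 active = inhibition above the screen-wide average of all tested compounds plus 3 SD, cut at about 25% in these data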;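 also: 0% = enzyme with DMSO only and 100% = wells lacking PAFAH1B3 protein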
Target sequence (Q15102 whole entry, looked up): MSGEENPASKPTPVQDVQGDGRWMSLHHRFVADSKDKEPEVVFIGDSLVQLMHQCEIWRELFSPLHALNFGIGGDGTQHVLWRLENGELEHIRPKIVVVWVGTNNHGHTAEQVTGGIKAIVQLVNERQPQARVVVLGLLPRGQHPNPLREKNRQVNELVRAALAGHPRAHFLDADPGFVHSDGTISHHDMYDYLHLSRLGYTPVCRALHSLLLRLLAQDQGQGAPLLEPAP
Fam108B counter = Fam108B inhibition, counter-screen for RBBP9 inhibitors; recombinant Fam108B, FP-Rh probe fluorescence polarization; inhibition, % at 9.51 µM; 0.33% of 300,000 active;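 active = inhibition above the screen mean inhibition plus 3 SD, computed separately per campaign, cut at about 18% in these data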;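 also: inhibitors lower polarization as less probe binds the enzyme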
PME-1 inh = blocks human protein phosphatase methylesterase 1 | recombinant PME-1, FP-Rh probe fluorescence polarization | 0.53% of 320,000 active | Q9Y570 | AID 2130 | inhibition, % at 5.9 µM;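 active = inhibition above the campaign mean of all compounds plus 3 SD, cut at about 26% in these data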;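 also: competitive labeling of PME-1 active site by serine hydrolase directed probe; 0% = PME-1 with DMSO and 100% = wells lacking PME-1 enzyme; inhibitors block probe labeling so polarization falls and inhibition rises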
Target sequence (Q9Y570 whole entry, looked up): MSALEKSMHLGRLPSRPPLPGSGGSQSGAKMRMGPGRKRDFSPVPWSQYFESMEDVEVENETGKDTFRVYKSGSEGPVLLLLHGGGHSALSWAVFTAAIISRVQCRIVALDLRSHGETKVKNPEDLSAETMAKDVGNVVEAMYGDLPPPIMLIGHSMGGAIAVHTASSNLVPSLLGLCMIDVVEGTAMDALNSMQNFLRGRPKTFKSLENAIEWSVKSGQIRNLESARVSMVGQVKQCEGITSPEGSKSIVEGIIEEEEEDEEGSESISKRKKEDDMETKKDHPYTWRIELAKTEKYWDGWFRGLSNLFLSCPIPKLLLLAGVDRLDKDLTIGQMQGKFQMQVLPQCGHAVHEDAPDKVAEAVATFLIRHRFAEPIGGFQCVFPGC
pPAFAH FP inh = pPAFAH (human) enzyme inhibition | recombinant pPAFAH, FP-rhodamine probe fluorescence polarization | inhibition, % at 3.39 µM | Q13093 | AID 463082 | 1.5% of 330,000 active;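 active = inhibition above the mean inhibition across the screen plus 3 SD, cut at about 25% in these data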;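 also: inhibitors block binding of the rhodamine activity-based probe so polarization drops; 0% = enzyme with DMSO and 100% = wells lacking pPAFAH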
PAFAH1B2 FP inh = inhibitors of human PAFAH1B2; P68402; recombinant PAFAH1B2, FP-rhodamine activity probe, fluorescence polarization; inhibition, % at 3.39 µM; 1.2% of 340,000 active; AID 492953;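 active = inhibition above the mean of all tested compounds plus 3 SD, cut at about 24% in these data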;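 also: 0% = enzyme with DMSO and 100% = wells lacking PAFAH1B2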
PAFAH2 inh = PAFAH2 (human) inhibition; inhibition, % at 3.39 µM; Q99487; recombinant PAFAH2, FP-rhodamine activity probe, fluorescence polarization; 0.99% of 340,000 active;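 active = inhibition above the mean over all tested compounds plus 3 SD, cut at about 30% in these data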;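 also: inhibitors block probe labeling of enzyme so polarization drops; 0% = enzyme with DMSO and 100% = wells lacking PAFAH2 protein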
PAFAH2 confirm = confirmation of human PAFAH2 inhibitors | inhibition, % at 3.39 µM | shares compounds with PAFAH2 inh | recombinant PAFAH2, FP-rhodamine activity probe, fluorescence polarization | 65% of 2,300 active | AID 493030;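 active = mean inhibition over three repeats above a set limit taken from the earlier primary screen, cut at about 30% in these data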;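 also: inhibitor blocks binding of rhodamine activity probe so polarization falls; 0% = enzyme with DMSO and 100% = wells lacking PAFAH2 protein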
Active calls of the source: *; · = not tested or not shown.

SMILES | PAFAH1B3 inh | Fam108B counter | PME-1 inh | pPAFAH FP inh | PAFAH1B2 FP inh | PAFAH2 inh | PAFAH2 confirm
Cc1ccc(C(=O)OCC(=O)c2ccc(Cl)s2)s1 | 0.8 | 6.5 | -1.8 | 15.7 | 2.3 | 74.0* | 65.9*
COc1ccc(OC)c(NC(=O)C2C(C(=O)O)C3(Cl)C(Cl)=C(Cl)C2(Cl)C3(Cl)Cl)c1 (stereo not given) | 3.0 | 4.6 | -1.3 | -1.0 | 5.7 | 50.5* | 39.7*
Cc1ccc(NC(=O)C(=O)Nc2ccc(C)cn2)nc1 | 8.2 | -2.9 | 1.3 | -0.3 | 2.5 | 0.6 | ·
O=C(CNc1ccc(Cl)c(C(F)(F)F)c1)N1CCN(S(=O)(=O)c2ccccc2)CC1 | 1.2 | · | · | · | 1.4 | 44.9* | 25.1
O=C(/C(=N/O)c1ccccc1)c1ccccc1 | 6.4 | · | · | · | 4.5 | 1.3 | ·
C=C1CC2(CC(c3ccccc3)OC(c3ccccc3)C2)OC1=O (stereo not given) | -1.4 | · | · | · | 0.4 | 4.9 | ·
COc1ccc2ccccc2c1/C=N/NC(=S)Nc1cc(S(=O)(=O)N2CCOCC2)ccc1N1CCOCC1 | -2.2 | -4.0 | -2.9 | 6.6 | -2.3 | -7.4 | ·
O=C(Nc1ccccc1)c1ccc(NCC2CCCO2)c([N+](=O)[O-])c1 (stereo not given) | 3.5 | 1.5 | 3.9 | 0.0 | -1.0 | -3.6 | ·
Cc1ccc(-c2ccc(/C=N/NC(=O)Cc3nnc(N)s3)o2)cc1Cl | 5.9 | 3.2 | 2.2 | 23.6 | -0.5 | 55.2* | 20.1
CC1=NN(c2ccccc2)C(=O)/C1=C\c1c(C)[nH]n(-c2ccccc2)c1=O | 4.4 | 2.6 | -0.8 | 1.2 | -1.7 | -4.2 | ·
CCN1CCc2c(sc(NC(=O)Cc3ccccc3)c2C(N)=O)C1 | -2.0 | -0.2 | 0.0 | -4.8 | 3.6 | 5.4 | ·
O=C(COC(=O)c1cc[n+]([O-])cc1)Nc1cccc(Br)c1 | 2.4 | · | · | · | -3.9 | -2.6 | ·
C/C(CC(=O)Nc1cc(Cl)ccc1Cl)=N\NC(=O)c1ccccc1Br | -1.4 | 4.0 | -2.8 | -8.2 | 5.0 | 5.2 | ·
CN1C2CCC1CC(NC(=O)c1cccc(C(F)(F)F)c1)C2 (stereo not given) | 18.2 | 2.8 | 0.8 | 4.5 | 20.9 | 32.0* | -2.1
Cc1c(C#N)c(O)[nH]c(=O)c1N=Nc1ccc(S(N)(=O)=O)cc1 | 14.1 | -3.6 | 10.3 | 18.5 | 9.1 | 46.9* | 28.9
O=C(COC(=O)c1ccco1)Nc1cccc(Br)c1 | 5.6 | 2.4 | -10.5 | 3.7 | -3.0 | 90.9* | 67.7*
CCC(=O)c1cn([C@H](CCC(OC)OC)CC(=O)OC(C)(C)C)cc1CC | 6.9 | -0.3 | 3.2 | 2.5 | 3.1 | 5.5 | ·
CC1=C(C#N)c2nc(N)c(C#N)c(C)c2/C1=C\c1ccc(-c2ccccc2C(=O)O)o1 | 21.8 | · | · | · | 13.7 | 31.6* | 20.1
CN(C)S(=O)(=O)c1cccc(NC(=O)COC(=O)c2cccnc2Cl)c1 | 13.7 | · | · | 5.6 | 2.7 | 23.2 | ·
Cc1ccc(NC(=O)COC(=O)c2cccnc2Cl)cc1S(=O)(=O)N1CCOCC1 | -5.5 | · | · | 4.0 | 0.8 | 44.4* | 38.1*
O=S(=O)(NC1CCCCC1N1CCC(O)CC1)c1ccccc1 (stereo not given) | 10.6 | -7.5 | -1.0 | -4.0 | 7.1 | -1.1 | ·
O=C(COC(=O)c1ccco1)Nc1ccccc1[N+](=O)[O-] | 2.1 | 1.6 | 0.0 | -0.1 | 3.0 | 40.6* | 28.1
O=C(CS(=O)(=O)Cc1ccccc1)Nc1ccccn1 | 7.2 | -8.9 | -4.2 | 19.6 | -2.0 | 35.5* | 27.6
CC(=O)NC1=C(NC2CCS(=O)(=O)C2)C(=O)c2ccccc2C1=O (stereo not given) | 7.0 | -3.1 | -1.4 | 4.3 | 3.8 | -1.7 | ·
O=c1oc(-c2cccc([N+](=O)[O-])c2)nc2ccccc12 | 16.6 | 7.0 | -1.6 | 4.2 | 5.2 | 42.8* | 47.8*
SMILES | PAFAH1B3 inh | Fam108B counter | PME-1 inh | pPAFAH FP inh | PAFAH1B2 FP inh | PAFAH2 inh | PAFAH2 confirm
CCOc1ncccc1C(=O)OCC(=O)Nc1ccc(C)c(S(=O)(=O)N(C)C)c1 | -1.7 | -5.0 | 0.1 | 14.2 | 1.1 | 80.1* | 86.1*
CCCCn1c(N)c(N(CCOC)C(=O)c2cccc(N3C(=O)c4ccccc4C3=O)c2)c(=O)[nH]c1=O | 2.6 | 3.2 | -4.5 | 6.1 | -2.8 | 44.8* | -2.4
O=C(COC(=O)c1ccco1)Nc1ccc2c(c1)OCO2 | 5.5 | -0.4 | 1.7 | 7.0 | 5.9 | 62.8* | 66.2*
COc1ccc(-c2cc(C(F)(F)F)nc(SCC(=O)N3CC(C)OC(C)C3)n2)cc1OC (stereo not given) | 3.5 | · | · | · | -0.7 | 2.3 | ·
N#CCC(=O)Nc1ccc(C(=O)OCC(=O)NCCCc2ccccc2)cc1 | 0.3 | -8.1 | -18.7 | 9.5 | 1.2 | 38.0* | 30.0*
COc1ccc(/C=C/C(=O)OCC(=O)NC2CCCC(C)C2C)cc1 (stereo not given) | -3.4 | · | · | 9.1 | 6.8 | 82.5* | 79.4*
COc1ccnc(Oc2cccc(C(F)(F)F)c2)c1C(=O)N/C=N/OCc1ccccc1F | -3.3 | 1.6 | -3.0 | 5.1 | 0.9 | 0.0 | ·
O=C(COC(=O)CCC(=O)c1ccc(F)cc1)NCc1ccccc1Cl | 3.6 | · | · | 13.7 | 3.9 | 7.1 | ·
O=C(CCN1CCN(S(=O)(=O)c2ccc(Cl)cc2)CC1)Nc1ccccc1F | -4.2 | 0.8 | 1.2 | 0.5 | 23.1 | 2.6 | ·
O=C(Nc1cccc(-c2nc3ccccc3c(=O)o2)c1)c1ccccc1 | -17.6 | -41.2 | -13.1 | -13.3 | -8.3 | -20.7 | ·
CCOc1ncccc1C(=O)OCC(=O)Nc1cc(S(=O)(=O)N2CCOCC2)ccc1C | -0.5 | -0.1 | 4.7 | 8.4 | -2.7 | 41.7* | 38.9*
O=C(COC(=O)C1CC2CCCC(C1)C2=O)Nc1ccccc1 (stereo not given) | 11.0 | · | -4.3 | 1.9 | 0.6 | 63.6* | 59.7*
CCN(c1ccc(NC(=O)COC(=O)/C=C/c2cccs2)cc1)C(C)C | 3.1 | 2.6 | 1.7 | 10.0 | 3.1 | 42.2* | 23.6
O=C(COC(=O)/C=C/c1ccc(OC(F)F)cc1)Nc1cccc(S(=O)(=O)N2CCOCC2)c1 | 9.2 | · | · | 2.2 | -1.7 | 53.1* | 39.7*
Cc1ccc(CNC(=S)N(C)C)cc1 | 1.7 | 0.9 | -2.3 | 2.7 | 7.8 | 2.0 | ·
O=[N+]([O-])c1ccc(Nc2ccccc2)c2nonc12 | 14.2 | -1.9 | -4.5 | 11.1 | 6.3 | -2.0 | ·
COc1cc(/C=C/C(=O)OCC(=O)N(C)Cc2ccccc2)ccc1O | 1.4 | · | -2.7 | 5.0 | 2.9 | 32.7* | 19.4
CCOC(=O)c1c(NC(=O)C2CC(Cl)=CCC2C(=O)O)sc2c1CCCCC2 (stereo not given) | 18.4 | -1.6 | 6.7 | 14.5 | 6.7 | 38.4* | 27.6
CC(=O)c1ccc(NCC(=O)N2CCN(S(=O)(=O)c3ccccc3)CC2)cc1 | -1.3 | · | 0.9 | 2.8 | 4.3 | 2.9 | ·
O=C(CN1CCN(S(=O)(=O)c2ccc(F)cc2)CC1)NC1CCCC1 | 3.0 | 1.0 | 3.1 | 1.1 | 11.2 | 3.0 | ·

Compound activity deposited in PubChem by The Scripps Research Institute Molecular Screening Center.
